From PubChem BioAssay
A selection: hits, their analogues and other compounds. The true share with any hit is near 13%.
RAM inhibit – blocks the yeast RAM network | S. cerevisiae dse1pr::URA3 reporter, 5-FOA growth OD615, 2 d; analog-sensitive cbk1-as2 kinase mutant strain | inhibition, % at 50 µM | 190,000 tested, 1.8% active | AID 868;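 active means inhibition above a set limit, 3 SD over mean compound inhibition, cut at about 8.4% in these data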;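 further: 0% = DMSO-only wells with no growth and 100% = 10 µM 1-NA-PP1 full growth; inhibition rescues growth on 5-FOA so higher OD means more RAM inhibition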
CHOP inhibitor – blocks CHOP induction under ER stress. inhibition, % at 10 µM. CHO-K1 CHOP-promoter luciferase, tunicamycin-induced, 15-18 h. 220,000 tested, 3.8% active;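 active means compounds that reduced the stress-induced luciferase reporter signal by more than about 70% of percent inhibition, limit read from the data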;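 further: 0% = tunicamycin plus vehicle and 100% = wells without tunicamycin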
Lmaj promast – inhibitors of Leishmania major promastigote growth | AID 1063 | inhibition, % at 10 µM | 200,000 tested, 9% active | Leishmania major promastigotes, resazurin fluorescence viability; in the data active means inhibition above about 50%;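 further: promastigotes grown with compound for 44 hours at 28 °C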
WT yeast gro inh – growth inhibition of WT yeast, mitochondrial fusion screen. AID 1362. 190,000 tested, 2.1% active. inhibition, % at 10 µM. mitochondrial fusion phenotypic screen, WT strain; in the data active means inhibition above about 58%; tested in S. cerevisiae
An asterisk follows results filed as active; x = no result given.

SMILES	RAM inhibit	CHOP inhibitor	Lmaj promast	WT yeast gro inh
O=[N+]([O-])c1cccc(N/N=C/c2cccc(O)c2O)c1	3	2	90*	62*
CCOC(=O)C1C(C(=O)NN)C1C(=O)Nc1ccccc1 (centres undefined)	1	-14	2	-12
C#C[C@]1(O)CC[C@H]2[C@@H]3CCC4=C(CCC(=O)C4)[C@H]3CC[C@@]21C	0	28	3	-7
C=C(C)CNC(=S)N/N=C1\CCCCc2ccccc21	2	12	99*	65*
Cc1ccc(/C=C/C(=O)N2CCCC(C)C2)cc1 (centres undefined)	-1	32	-6	-12
O=C1c2ccccc2C(O)(c2ccccc2)N1C1CC1 (centres undefined)	x	9	x	x
CCOC(=O)c1ccc(NC(=O)CCOc2ccccc2)cc1	2	14	84*	x
O=c1c(-c2ccc(Cl)cc2)coc2c(CN3CCOCC3)c(O)ccc12	3	34	59*	3
CCOC(=O)c1ccc(NC2=CC(=O)C(=O)c3ccccc32)cc1	5	17	100*	1
CC(Sc1nnc(-c2ccco2)o1)C(=O)NCCC1=CCCCC1 (centres undefined)	1	1	-2	17
COc1ccccc1NS(=O)(=O)c1cccc(NC(=O)Cc2cccs2)c1	4	-29	98*	-21
COc1cc(S(=O)(=O)N2CCN(Cc3ccccc3)CC2)ccc1Br	1	78*	0	29
Cc1cc(C)c(O)c(-c2cc(C(=O)Nc3cccnc3)[nH]n2)c1	x	-12	x	x
Cc1ccc(-c2cc(C(=O)O)n(-c3ccc(S(N)(=O)=O)cc3)n2)cc1	2	3	-6	7
COc1ccc(NC(=O)CCC(=O)N(Cc2ccc(OC)c(OC)c2)c2nccs2)cc1	10*	28	54*	-1
C/C(=N/NC(=O)CNc1ccc(Cl)cc1C)c1ccc(C)cc1	3	87*	-2	-8
COc1ccc(OCC#CCNC(C)(C)C)cc1	0	22	92*	5
CCOC(=O)/C(C#N)=C/c1ccc(-c2ccsc2C(=O)OC)o1	1	74*	0	14
Clc1ccc(CN(CC2CCCO2)C(c2cccs2)c2nnnn2C2CCCC2)cc1 (centres undefined)	11*	15	55*	11
CC(=O)c1ccccc1N(C(=O)c1ccco1)C(C(=O)NC1CCCC1)c1ccc(N2CCOCC2)cc1 (centres undefined)	1	-8	-6	-2
Cc1ccn2cc(CSc3ccccc3)nc2c1	0	-16	71*	60*
CCNc1oc(-c2cccc3ccccc23)nc1C#N	6	-3	-3	-2
CC1CCN(c2ccc(C(=O)N3CCOCC3)cc2[N+](=O)[O-])CC1	0	22	-7	26
O=c1cnn(-c2ccc(Cl)cc2Cl)c(-c2ccccc2)c1	6	69	92*	8
S=C1NC[C@H](Cc2ccccc2)N1CCc1cccc2ccccc12	x	40	x	x
SMILES	RAM inhibit	CHOP inhibitor	Lmaj promast	WT yeast gro inh
O=C(Nc1cccc(C(=O)O)c1)/C(=C/c1ccc([N+](=O)[O-])cc1)NC(=O)c1ccccc1	9.9*	22	-7	-12
Cc1ccc(NC(=O)CSc2ccc(-c3ccco3)nn2)cc1	3	74*	12	-18
NC(=O)c1nsc(C(=O)N(CC(=O)NC2CCCC2)c2cnc3ccccc3c2)c1N	x	2	x	x
Cc1cc(NC(=O)COc2c(C)cccc2C)no1	1	-11	5	-7
Cc1cccc(N2CCc3c2nc2ccc(Br)cc2c3N)c1	0	29	100*	49
CN1CCCC1CCNS(=O)(=O)c1ccc(Br)cc1 (centres undefined)	2	18	96*	0
NC1=NC[C@H](CC2CCCCC2)N1CCc1cc(C(F)(F)F)cc(C(F)(F)F)c1	x	94*	x	x
CC(C)NC(=O)C1(O)c2ccccc2NC(=O)N1c1ccc(Cl)c(Cl)c1 (centres undefined)	1	81*	-3	12
Cc1cccc(C)c1NC(=O)c1ccc(-c2ccc(Cl)cc2Cl)o1	5	60	91*	46
COc1ccc(-c2noc(=O)n2CC(=O)N2CCC(Cc3ccccc3)CC2)cc1	1	11	96*	-1
CC1CN(CC(O)COC(c2ccc(Cl)cc2)c2ccc(Cl)cc2)CC(C)O1 (centres undefined)	-1	57	67*	57
COc1ccc(Nc2nc(C)c3ccccc3n2)cc1	0	-4	34	1
CC(C)c1cc(C(=O)Nc2ccc3c(c2)OCO3)no1	-1	-1	-3	9
